Compound activity: PubChem BioAssay, National Center for Advancing Translational Sciences (NCATS)
This is a sample that favours compounds with a hit; in the whole collection about 19% have one here.
HT1080 IDH1KD tx: qHTS for induction of synthetic lethality in tumor cells producing 2HG: qHTS for the HT-1080-IDH1KD cell line; AID 686971, 2013; Potency, µM (doses to about 46.1 µM), for inactives: at the highest dose activity, negative = toxicity, actives largely listed as cytotoxic; 360,000 tested, 2% active; HT-1080 IDH1 knockdown viability, ATP luminescence, 48 h;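 further: 0% = DMSO wells and -100% = cell-free medium wells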
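Knockdown cells (IDH1KD HT-1080) received compounds 2 h after plating at 750 cells/well and were kept 48 h at 37 °C in 5% FBS RPMI. A CellTiter-Glo luminescence read gave % activity for curve fitting.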
HT1080NT lethal: qHTS for induction of synthetic lethality in tumor cells producing 2HG: qHTS for the HT-1080-NT fibrosarcoma cell line | Potency, µM (titrated, usually from 46.1 µM), without a hit: top-dose activity, negative = less viability, hits mostly cytotoxic | 360,000 tested, 1.6% active | HT-1080-NT fibrosarcoma viability, CellTiter-Glo ATP luminescence, 48 h | AID 686970, 2013;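 further: NT is the 2HG producing partner of a matched IDH1 knockdown line; 0% = DMSO-treated cells and -100% = media-only wells without cells; nearly all actives have a fitted effect of over 55% in size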
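Viability by CellTiter-Glo luminescence after 48 h compound exposure at 37C of HT-1080-NT cells (750/well, RPMI, 5% FBS). % activity scaled between DMSO wells and medium-only wells, then curve-fitted and categorized by curve class.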
TDP1 cell CPT: qHTS for Inhibitors of human tyrosyl-DNA phosphodiesterase 1 (TDP1): qHTS in cells in presence of CPT; AID 686979, 2013; chicken DT40 Tdp1-/-;hTDP1 cells + 20 nM CPT, ATP luminescence, 48 h; Potency, µM (titrated, usually from 46.2 µM), inactives show at the top dose activity change, negative = growth inhibition, most hits filed as inhibitors; 420,000 tested, 12% active; further: nearly all actives have a fitted effect of over 55% in size
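Cell growth measured by CellTiter-Glo luminescence after a minimum 48 h, 37 C compound exposure with 20 nM CPT in Tdp1-knockout DT40 cells stably expressing hTDP1, seeded 400/well; qHTS titration format.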
TDP1 cell noCPT: qHTS for Inhibitors of human tyrosyl-DNA phosphodiesterase 1 (TDP1): qHTS in cells in absence of CPT. DT40 Tdp1-/- hTDP1 cells, no CPT, ATP luminescence, 48 h. Potency, µM (titrated, usually from 46.2 µM), for inactives: top-dose activity change, negative = growth inhibition, actives largely listed as inhibitors. 420,000 tested, 15% active. AID 686978, 2013; further: nearly all actives have a fitted effect of over 55% in size
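Luminescent ATP content (CellTiter-Glo) served as the growth readout. Knockout chicken DT40 cells expressing human TDP1 were exposed to compounds without camptothecin for a minimum 48 hr at 37 °C.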
KB-V1 cytotox: qHTS assay for MDR1-selective chemotherapeutics: Primary screen using the drug-selected MDR subline cells KB-V1; KB-V1 MDR cells viability, CellTiter-Glo, 72 h; Potency, µM (titrated, usually from 46.1 µM), usual class: cytotoxic; 400,000 tested, 3.4% active; AID 1347076, 2019; further: nearly all actives have a fitted effect of over 60% in size
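Cytotoxicity toward P-gp-expressing KB-V1 cells was determined as loss of CellTiter-Glo luminescence after 72 h at 37 degrees C. Compounds were tested in quantitative HTS format across a concentration range, with curves fitted to normalized data.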
KB-3-1 tox: qHTS assay for MDR1-selective chemotherapeutics: Primary screen using the parental adenocarcinoma cell KB-3-1. KB-3-1 viability, CellTiter-Glo ATP luminescence, 72 h. AID 1347075, 2019. Potency, µM (top dose mostly 46.1 µM), usual class: cytotoxic. 400,000 tested, 1.4% active; further: nearly all actives have a fitted effect of over 60% in size
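Cells are dispensed, compounds pinned in, plates held at 37 °C for 72 h, then CellTiter-Glo is added and luminescence read after 10 minutes. Cell line: parental KB-3-1 in phenol-red-free DMEM, 10% FBS.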
* = called active by the depositor; i = inactive; ? = inconclusive; nt = no result shown; [ ] = another dose, or the depositor's remark. The call rests on the fitted dose curve; in most records, active means well fitted curve in the direction sought with a large enough effect; inconclusive means small, poorly fitted or top-dose-only effect, or another doubt; inactive means no such curve, though single readings can be large; an effect the other way counts as inactive or inconclusive. Unless noted, on the % scale 0 is the no-effect control and ±100 the full control effect; potency means the concentration at half of the fitted maximal effect.

SMILES | HT1080 IDH1KD tx | HT1080NT lethal | TDP1 cell CPT | TDP1 cell noCPT | KB-V1 cytotox | KB-3-1 tox
COCCCN1C(=O)C(CC(=O)NC2CCCCC2)CC(C(=O)N2CCOCC2)=C1C (stereo unspecified) | 14% | 21% | 1% | -5% | i | i
CCN(CC)c1ncnc2c1cnn2Cc1ccc(Cl)cc1 | -11% | -14% | 21µM* | ? | ? | i
O=C(Nc1ccc(-c2nnc(-c3ccco3)o2)cc1)C(c1ccccc1)c1ccccc1 | -30% | -25% | 9.2µM* | 8.2µM* | i | i
Cc1cc(NCCCn2ccnc2)n2nc(-c3ccc(F)cc3)cc2n1 | -24% | -8% | -19% | -25% | ? | i
CC(C)c1ccccc1NC(=O)COC(=O)c1c2c(nc3ccccc13)CCN(Cc1ccccc1)C2 | ? | ? | ? | 10µM* | ? | ?
O=C1N[C@@H](c2ccccc2)COC(=O)[C@@H](Cc2ccc(F)cc2)C/C=C\C[C@@H]1CC(=O)N(CCO)Cc1ccccc1 | -3% | -12% | 15µM* | 13µM* | i | ?
CCC(=O)N1CCN(c2ccccc2NC(=O)COc2ccc(C(C)C)cc2)CC1 | ? | ? | ? | 16µM* | i | i
COc1cccc(C#Cc2ccc3c(c2)O[C@H](CN(C)S(=O)(=O)c2ccccc2F)[C@H](C)CN([C@H](C)CO)S3(=O)=O)c1 | 0% | 12% | -30% | ? | i | i
Cc1nn(C)c2c1c(-c1ccccc1)cc(=O)n2Cc1ccccc1Cl | nt | nt | ? | ? | i | i
CC(=O)Nc1ccc(Nc2cc(C(C)C)nc3c(-c4ccccc4)c(C)nn23)cc1 | ? | ? | ? | ? | i | 5.8µM*
O=C(c1ccc(Cl)c(S(=O)(=O)N2CCCC2)c1)N1CCN(c2ccccc2F)CC1 | -5% | -27% | ? | 16µM* | i | ?
CC(=O)Nc1sc(C)c(C)c1C(=O)OCCOc1ccccc1 | -30% | -18% | -7% | ? | i | i
N#CC1=C2SCC(O)(c3ccccc3)N2C(=O)CC1c1ccccc1F (stereo unspecified) | 16µM* | ? | 13µM* | 8.2µM* | ? | 9.2µM*
N#CC(C#N)=C1C=CC=CN1/C(=C\c1ccccc1)C(=O)c1cccs1 | -14% | -1% | 1µM* | 3.7µM* | ? | i
O=C(c1ccc(N2CCC(NCCCn3ncc4ccccc43)CC2)cc1)N1CCOCC1 | nt | nt | 7%[9.04 µM] | -13% | nt | nt
Cc1ccc(-c2nc3ccccc3[nH]2)cc1NC(=O)c1sc2cc(Cl)ccc2c1Cl | -3% | -6% | 8.2µM* | 16µM* | i | i
CCOc1ccc2[nH]c(=O)c(CN(CCc3ccccc3)C(=O)N3CCCC3)cc2c1 | -5% | -3% | 13µM* | ? | i | i
O=C(Nc1ccc2ccccc2c1)c1cn(-c2ccccc2)nc1-c1cccs1 | -18% | ? | ? | ? | 18µM* | i
COc1ccc(CNCC(=O)Nc2ccccc2-n2cccc2)cc1 | ? | ? | 8.2µM* | 6.5µM* | ? | ?
COc1ccc(N2CCN(C(=O)COC(=O)c3ccc(OC(F)F)cc3)CC2)cc1 | 0% | -1% | -3% | 11% | i | i
CCc1nnc(NC(=O)c2nc(SCc3ccccc3C)ncc2Cl)s1 | nt | nt | -16% | -10% | i | i
COc1cc2c(NC3CCN(C)CC3)nc(N3CCCN(C)CC3)nc2cc1OCC1CCCCN1 (stereo unspecified) | nt | nt | 11µM* | ? | i | ?
